Compound activity as filed in PubChem BioAssay.
Most compounds without a hit are left out; they make up all but 14% or so of the library.
Lassa entry inh: Lassa virus entry inhibition | Lassa virus pseudotype entry inhibition, cell reporter | Potency, µM (highest dose often 37.9 µM), usual class: inhibitors | actives 1.2% (n = 300,000); calls by dose curve; tested in HEK293 cells; note: nearly all actives have a fitted effect of over 50% in size
Marburg entry inh: Marburg virus entry inhibition; Marburg virus pseudotyped entry inhibition, cell reporter; Potency, µM (titrated, usually from 37.8 µM), usual class: inhibitors; actives 1.8% (n = 300,000); AID 540276; calls by dose curve; tested in HEK293 cells
HCMV inh: inhibitors of human cytomegalovirus. actives 4.5% (n = 410,000). activity change, negative = inhibition, % at 57.5 µM. HFF cells, HCMV-luciferase reporter, 72 h; hits give low values; in the data active = activity change below about -60%; inconclusive = no clear call, values can overlap the other calls; inactive = above about -39%
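Compounds were evaluated in HFFs infected with an HCMV luciferase reporter virus (MOI 1 PFU/cell). Luciferase in lysates collected 72 h post infection served as the replication measure.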
HCV inhibitor: HCV inhibition; Huh7.5.1 HCVcc-Cre infection, luciferase reporter, 44 h; Potency, µM (series often up to 41.8 µM), usual class: inhibitors; actives 3.4% (n = 340,000); AID 651820
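Compounds are dispensed onto cells plated 4 h earlier at 1,000 per well, with HCVcc-Cre virus (about 0.5 moi) added next. Following 44 h of culture, luminescent signal is measured for 15 sec after 15 min with substrate at room temperature.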
Pf growth 48h: P. falciparum growth inhibition at 48 hours (one generation). P. falciparum luciferase growth in erythrocytes, 48 h. Potency, µM (titrated, usually from 28.7 µM), usual class: inhibitors. actives 5.9% (n = 310,000)
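Luciferase-expressing P. falciparum in infected erythrocytes (2% hematocrit, 0.1% parasitemia final) in RPMI 1640/0.5% Albumax were exposed to compound for 48 hours at 37 C, 5% CO2; growth read as luminescence.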
Pf growth 96h: P. falciparum growth inhibition at 96 hours | AID 504834 | actives 6.9% (n = 320,000) | Potency, µM (top dose mostly 28.7 µM), most hits filed as inhibitors | P. falciparum luciferase reporter growth, 96 h
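Delayed-death screen, second-generation endpoint: infected erythrocytes, 2% hematocrit, 0.05% parasitemia final; 96 hours at 37 C, 5% CO2; luciferase detection reagent; luminescence decrease equals reduced growth.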
Hits are given with their value; – = inactive; ? = inconclusive; · = not tested or not shown; ! = not active in a repeat; [ ] = remark or other dose. Unless noted, calls come from the whole dose curve; as a rule, active = well fitted inhibition curve with a large enough effect; inconclusive = small, poorly fitted or top-dose-only effect, or another doubt; inactive = no such curve, though single readings can be large or run the other way.

SMILES	Lassa entry inh	Marburg entry inh	HCMV inh	HCV inhibitor	Pf growth 48h	Pf growth 96h
CCOCCCN(Cc1ccco1)C(=O)c1cc2c(=O)[nH]c3ccc(C)cc3c2s1	·	?	-63!	?	·	–
CCCN1CCN(CCCNC(=O)c2cc3c(=O)[nH]c4ccc(C)cc4c3s2)CC1	–	?	-101	?	?	?
Cc1csc2ncnc(N3CCN(C(=S)Nc4ccc(C(F)(F)F)cc4)CC3)c12	·	·	-71	–	–	–
Fc1ccc(N2CCN(C(c3cccs3)c3nnnn3C3CCCC3)CC2)cc1 (stereo not given)	?	?	?	–	10µM	–
COc1ccc(C(=O)N/N=C/c2sc(N3CCOCC3)nc2-c2ccccc2)cc1OC	–	–	–	?	?	?
COc1ccc(C[C@H]2CN3C(=NC[C@@H]3C(C)C)N2CCNC(=O)c2ccc(C)c(Br)c2)cc1	·	·	·	–	?	2.1µM
CCn1c(CCNC(=O)c2ccc(Cl)c(Cl)c2)nnc1SCCOc1ccc(OC)cc1	–	–	-65	–	?	10µM
CCOC(=O)N1CCN(C(=O)C[C@@H]2C[C@@]3(C(=O)OCC)CCC=C3N(Cc3ccco3)C2=O)CC1	·	·	–	·	·	·
CCOC(=O)c1ccc(-c2ccc(/C=C(\C#N)c3nc4ccc(C)cc4[nH]3)o2)cc1	?	·	-79	·	·	·
Cc1ccc(C)c(OCCn2c(CCNC(=O)C3CCCCC3)nc3ccccc32)c1	–	?	·	·	·	·
COCCN(Cc1nc2ccccc2c(=O)[nH]1)C(=O)c1cccc(S(=O)(=O)N2CCCC2)c1	·	·	–	–	?	–
O=C(Nc1cccc2ncccc12)c1ccc(Br)c([N+](=O)[O-])c1	?	?	-63	13µM	–	–
Cc1ccc(C)c(OCC(=O)Nc2ccccc2N2CCCC2)c1	–	?	–	–	?	?
CSc1ccc(/C=C/C(=O)c2ccc(O)cc2)cc1	–	–	–	–	–	?
O=C(COc1ccccc1Cl)Nc1nc(-c2ccc(F)cc2)ns1	–	–	–	·	·	·
C/C=C(\C)C(=O)NCCN1C2=NC[C@H](C(C)C)N2C[C@@H]1Cc1ccc(OC)cc1	·	·	–	–	–	–
COc1ccc(NS(=O)(=O)c2cccc(C(=O)NNC(=O)c3cc(C)oc3C)c2)cc1	–	–	-101	–	–	–
Cn1ccc2c(N3c4ccccc4CCc4ccccc43)cc3c(c21)C1CCC3C1 (stereo not given)	–	·	-93	·	·	·
Cc1ccccc1COC(=O)CCC1=NS(=O)(=O)c2ccccc2N1	–	–	–	?	–	12µM
OC(c1cc(F)cc(Cl)c1)c1ncc(-c2cccc(C(F)(F)F)c2)[nH]1 (stereo not given)	·	·	–	·	·	·
COc1ccccc1Nc1nc(N2CCOCC2)nc(N2CCOCC2)n1	–	3.98µM	?	?	?	10.4µM
COc1ccc(N2CCN(C(c3ccccc3OC)c3nnnn3C3CCCC3)CC2)cc1 (stereo not given)	?	?	–	?	15µM	·
CCCCn1nc(NC(=O)c2cccc(Cl)c2)c2cc3cccc(C)c3nc21	–	–	–	·	·	·
COc1cc(Cl)c(NC(=O)c2cc(CN3CCCC3)on2)c(OC)c1	–	–	–	·	·	·
CCOC(=O)c1[nH]c(C)c(C(=O)NCc2ccccc2Cl)c1C	–	?	–	·	·	·
SMILES	Lassa entry inh	Marburg entry inh	HCMV inh	HCV inhibitor	Pf growth 48h	Pf growth 96h
CC1=C(O)C(=O)C=C2C1=CC=C1C2(C)CCC2(C)C3CC(C)(C(=O)O)CCC3(C)CCC12C (stereo not given)	?	2.8µM	-78	?	·	·
O=C(NCc1ccccc1)[C@@H]1C[C@H]1[C@@H](NP(=O)(c1ccccc1)c1ccccc1)c1ccccc1	1.8µM	?	–	–	?	15µM
CC1CCN(C(=O)Cn2nnc(-c3ccc([N+](=O)[O-])cc3)n2)CC1	·	·	–	–	–	15µM
CCCCNC(=O)C[C@@H]1C[C@@]2(C(=O)OC)CCCCC=C2N(Cc2cccc3ccccc23)C1=O	·	·	–	·	·	·
CCCOc1ccc(S(=O)(=O)N2CCN(C)CC2)c2ccccc12	–	–	-61	–	–	?
O=C(C[n+]1ccccc1)Nc1ccc(Oc2ccccc2)cc1	–	–	–	–	6.6µM	–
Cc1ccc(-n2cc(CN3CCN(C(=O)c4ncn[nH]4)CC3)c(-c3ccc(F)cc3)n2)cc1	·	·	–	?	12µM	15µM
CCOc1cccc(C(=O)Nc2cccc(-c3nnc(-c4ccccc4)o3)c2)c1	?	?	?	?	·	–
CCN1C[C@@H]2[C@@H]3C(=O)N(Cc4ccccc4)C(=O)[C@@H]3[C@](Cc3ccccc3)(C1=O)N2C(=O)c1ccc(C(C)(C)C)cc1	·	·	–	–	·	·
CC(=O)N1c2ccc(S(=O)(=O)N3CCC(C(=O)Nc4cccc(C)c4)CC3)cc2CC1C (stereo not given)	?	?	-68	?	?	–
O=S1(=O)CC(N2CC=CC2)CN1Cc1cn(Cc2ccccc2)nn1 (stereo not given)	·	·	–	·	·	·
COc1ccc(/C=C/C(=O)Nc2nc3n(n2)C(c2ccccc2)C=C(c2ccc(Cl)cc2)N3)cc1 (stereo not given)	?	–	–	·	·	·
